# In all, about 68,000 compounds went through this assay and about 2,700 (4%) showed an effect of 50% or more. For the sample, strong results were picked, then their nearest neighbours and some compounds at random.
# System: Plasmodium berghei
# Assay: Screen against P. berghei liver stage (PbLuc), transformed with Luciferase, at 2uM
# Assay type: functional, HepG2
# Details: tested at 2 uM
row,Compound,INHIBITION
1,Cc1nc(-c2ccccc2)cc2nn(CC(N)=O)c(=O)n12,20.88%
2,Cc1ccsc1C(=O)N(C)Cc1ccncc1,-32.02%
3,CN(CCc1ccccc1)C(=O)c1cc(CN2CCC(O)CC2)on1,-10.41%
4,CC(=O)Nc1nc(C(=O)N2CCCC(n3nc(C)nc3C)C2)cs1 (stereo not given),9.17%
5,Cc1cc(CNCC2(O)CCOCC2)ccc1Br,-6.29%
6,Cc1cc(CN2CCN(c3ccc4nncn4n3)C(C)C2)no1 (stereo not given),-54.33%
7,CN(Cc1cc(C(C)(C)C)n[nH]1)Cc1c[nH]nc1-c1ccc(F)cc1,50.31%
8,CCSc1ncc(-c2nccn2CCN(C)C)cn1,59.03%
9,Cc1ccc(NC(=O)N(C)C)c(C(=O)OCC(=O)NC2CCCC2)c1,49.71%
10,Cc1nc(C2CCCN2Cc2ccon2)no1 (stereo not given),1.63%
11,Cc1cc(C)c(N(CC(O)CNCc2ccccc2)S(C)(=O)=O)c(C)c1 (stereo not given),25.73%
12,O=C(CC1COCCN1C(=O)c1cscn1)c1ccccc1 (stereo not given),5.43%
13,CS(=O)(=O)NC(=O)c1cnc2c(cnn2C2CCCC2)c1,64.35%
14,CN1CCc2nc(C3CCCN(S(=O)(=O)c4ccccc4)C3)ncc2C1 (stereo not given),64.55%
15,COC(=O)c1ccc(CNC(=O)Nc2ccc(=O)n(C)c2)cc1,-18.09%
16,CCCC(=O)N1CCC2(CC1)COC2,54.01%
17,O=C([C@H]1COC[C@H]2CN(c3ccncn3)C[C@H]21)N1CCCC1,53.55%
18,CN(Cc1ccco1)C(=O)c1ccc(=O)n(C)c1,1.13%
19,CC(C)n1nnnc1-c1ccc(NC(=O)CC(F)(F)F)cc1F,-16.15%
20,COC(=O)CNC(=O)CSCc1nc(O)c2cc(C)sc2n1,-2.99%
21,CS(=O)(=O)N1CCC2(CCN(C(=O)c3cccs3)CC2)CC1,11.79%
22,Cc1nc2cc(O)nn2c(C)c1CCC(=O)NCc1cc(Br)cs1,15.28%
23,CN1C(=O)CCCC12CCCN(Cc1nccs1)C2 (stereo not given),20.2%
24,COc1cc(NC(=O)c2ccccc2F)c(C(=O)N(C)C)cc1OC,5.52%
25,Cc1ccc(-n2ccnc2)c(C(=O)NCCOCC2CCCO2)c1 (stereo not given),51.4%
26,CC(C)Nc1cccc(CNC(=O)N2CCCC2)c1,-24.87%
27,CC(=O)c1cccc(NS(=O)(=O)c2cc(C)c(C(=O)O)s2)c1,-18.41%
28,Cc1cnn(CC2CCCN2C(=O)c2ccc3[nH]nnc3c2)c1 (stereo not given),53.72%

row,Compound,INHIBITION
1,CC(C)NC(=O)C1CN(C(=O)c2ccccc2)CC12CCOCC2 (stereo not given),34.48%
2,CN(C)c1cc(CNC(=O)c2ccccc2S(C)(=O)=O)ccn1,-33.95%
3,CCc1noc(CN(CC(=O)N2CCCCC2)c2ccc(C)cc2)n1,38.67%
4,CN1C(=O)CC(c2cnn(C)c2)C12CCN(C(=O)c1ccnnc1)CC2 (stereo not given),-26.73%
5,CCN1CC2(CCNCC2)COc2ccccc2S1(=O)=O,3%
6,Cc1cccc(-c2ncc(CNC(C)CO)cn2)c1 (stereo not given),-53.16%
7,Cc1ccc(CN2C[C@@H]3CCN(Cc4cccnc4)C(=O)[C@H]3C2)s1,41.38%
8,Cc1csc(N(C)C(=O)C2CC(=O)N(c3ccccc3Cl)C2)n1 (stereo not given),-29.95%
9,O=C([C@@H]1COC[C@H]2CN(c3ccncn3)C[C@H]21)N1CCCCO1,40.64%
10,CC(NC(=O)N1CCC2(C1)OCCO2)c1cccc(Cl)c1 (stereo not given),22.12%
11,O=C(c1ccc2nncn2c1)N1CCCCC1Cn1cccn1 (stereo not given),39.47%
12,CCN(C(=O)NCCc1cccc(F)c1F)C(C)CS(C)(=O)=O (stereo not given),64.2%
13,O=C(NCc1cccnc1N1CCCCC1)c1cccs1,-27.83%
14,Cc1cnc(CN2CCN(c3ccc4nncn4n3)C(C)C2)cn1 (stereo not given),6.12%
15,O=C(c1ccc[nH]1)N1CCOCC2(C1)CN(c1ccccc1)C(=O)CO2 (stereo not given),-15.09%
16,CC(C)N1CCOC(c2ccnc(N(C)C)n2)C1 (stereo not given),-2.41%
17,COc1cccc(CN2CCOC(c3cnccn3)C2)c1F (stereo not given),4.47%
18,O=C(CSc1ccc(F)cc1)NS(=O)(=O)c1ccc2c(c1)OCCO2,13.91%
19,CCOc1cc(C)ccc1NC(=O)N(C)Cc1cnn(C)c1,17.39%
20,CN1CCN(C(=O)N2CCCC2)Cc2cccnc21,52.3%
21,CC1Cc2cc(-c3cncn3CC(=O)NC(C)(C)C)ccc2N1C (stereo not given),37.4%
22,CC(Nc1cccc2c1OCCO2)C(=O)Nc1cccc(C#N)c1 (stereo not given),17.64%
23,COCCSCC(=O)NCc1ccc(N(C)C)nc1,1.8%
24,CN(C)CCN(Cc1ccsc1)C(=O)C1=NNC(=O)CC1,31.51%
25,CCN(CC)CCn1c(NC(=O)c2scnc2C)nc2ccccc21,-34.06%
26,c1ccc2oc(CN3CCCC3c3noc(C4CC4)n3)nc2c1 (stereo not given),63.68%
27,Cc1nc(O)c2nnn(C[C@H]3CCCN3C(=O)c3ccccc3C)c2n1,83.57%

# From ChEMBL document CHEMBL4513216, “Probing the Open Global Health Chemical Diversity Library for Multistage-Active Starting Points for Next-Generation Antimalarials” (ACS Infect Dis, 2020)
